The values below come from PubChem BioAssay AID602250 (The Scripps Research Institute Molecular Screening Center, 2012).

The whole screen tested about 360,000 compounds, of which about 2,200 (0.61%) were called active. The sample holds actives, similar compounds and a random draw of the others, so the mix is not that of the screen.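 Rule for the calls: active = inhibition above a per-plate cutoff, the plate's mean sample inhibition plus 3 SD (cut at about 24% in these data); inactive = the rest.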

This experiment can be described thus: nonselective inhibitors of ATP calcium response in CHO-K1, primary screen, counter-screen for M1 antagonist project, cell-based, Fluo-8 calcium fluorescence, full deck, 1536-well (AID 602250).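 Note: 0% = DMSO plus EC80 ATP and 100% = DMSO alone without ATP.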 The following applies: CHO-K1 parental, ATP-induced calcium, Fluo-8 fluorescence; at 3 µM; hits give high values. On the technique in general: Counterscreens check selectivity or assay interference.
Consider `Cc1cc(C)c(C#N)c(N2CCC(C(N)=O)CC2)n1`, for which the inhibition is 23.7% (active).

Turning to `Cc1ccc(S(=O)(=O)N2CCC(=O)N([C@H](COCc3ccccc3)Cc3ccccc3)CC2)cc1`, the inhibition is -5.28% (inactive).

Turning to `c1ccc2c(c1)OCC(CNc1ncnc3nc[nH]c13)O2` (stereo unspecified), the inhibition was 44.4% (active).

As to `O=C1NC(=O)C2C1C(c1ccc([N+](=O)[O-])cc1)=NN2Cc1ccccc1` (stereo unspecified), the inhibition is -6.56% (inactive).

Take `CCC(CC)C(=O)Nc1cc(C(=O)OC)cc(C(=O)OC)c1`: the inhibition was -1.71% (inactive).

Consider `CC(C)OCCCNc1ncnc2c1[nH]c1ccc(F)cc12`, for which the inhibition was 26.5% (active).

Regarding `O=C(Nn1cc(C(=O)N2CCN(c3ccccc3F)CC2)c2ccccc2c1=O)c1cnccn1`, the inhibition was -2.09% (inactive).

For the compound `CCCSc1ncccc1C(=O)O`, the inhibition was -2.1% (inactive).

Consider `COc1ccc(S(=O)(=O)N2CCCCC2)cc1NC(=O)COc1ccccc1`, for which the inhibition is -8.54% (inactive).

`CCc1ccc2oc(=O)cc(CN3CCCCC3C)c2c1` (stereo unspecified): the inhibition was -11.8% (inactive).

Consider `COc1ccc(N2CCN(C(=O)CNC(=O)c3ccc(C(C)(C)C)cc3)CC2)cc1`, for which the inhibition is 9.5% (inactive).

For `Cc1ccc2nc(NC(=O)CSc3nc(=O)n(CCCN(C)C)c4c3CCC4)sc2c1`, the inhibition is -19.7% (inactive).

With `Nc1nonc1-c1nc2ccccc2n1Cc1ccc(F)cc1`, the inhibition is 24.1% (active).

With `O=C(C1CC1)N1N=C2CCCCC2C1(O)C(F)(F)F` (stereo unspecified), the inhibition is 3.71% (inactive).

Turning to `COC(=O)Cc1ccc(NC(=S)NCc2ccco2)cc1`, the inhibition is 2.26% (inactive).

With `CCn1c(CNC(=O)c2cc(OC)c(OC)c(OC)c2)cc2cc(C)ccc21`, the inhibition is 36.1% (active).

As to `Cc1cc(OCC(=O)Nc2c(C)n(C)n(-c3ccccc3)c2=O)ccc1[N+](=O)[O-]`, the inhibition is -14.3% (inactive).

With `CCCN(C(=O)CSc1nnnn1C)c1c(N)n(Cc2ccccc2)c(=O)[nH]c1=O`, the inhibition was 4.6% (inactive).

Regarding `O=C(CCS(=O)(=O)Cc1ccccc1)Nc1ccc2c(c1)OCCO2`, the inhibition was -8.23% (inactive).

Turning to `COc1cc(OC)nc(N/N=C(\c2ccccc2)c2ccncc2)n1`, the inhibition is -9.28% (inactive).

Consider `Cc1cc2oc(=O)cc(CN(C)Cc3ccccc3)c2cc1Cl`, for which the inhibition is 6.2% (inactive).

Take `Cc1cccc(CSc2nc3c(c(=O)n2C)SCC3)c1`: the inhibition was 27.6% (active).

Take `CC(C)(C)n1nc2c(c1NC(=O)c1cc3ccccc3o1)CSC2`: the inhibition is -14.9% (inactive).

For the compound `CCSc1nsc(NC(=O)Nc2cccc(C(C)=O)c2)n1`, the inhibition is 30.8% (active).

Consider `COc1ccc(O)c(C=Nc2cc(C)on2)c1`, for which the inhibition was -9.65% (inactive).

Regarding `Cc1cc(C)n(CC(=O)Nc2ccc([N+](=O)[O-])cc2)n1`, the inhibition is -4.31% (inactive).

Consider `COc1ccc(Nc2oc(-c3ccccc3Cl)nc2C#N)cc1`, for which the inhibition is -14.3% (inactive).

Take `CCc1nnc(NC(=O)CSc2nc(SC)ns2)s1`: the inhibition was -15.7% (inactive).

On to `COc1ccc(N2C(=O)CC(Sc3n[nH]c(-c4ccc(C)cc4)n3)C2=O)cc1` (stereo unspecified), for which the inhibition is 24.5% (active).

For the compound `O=C(NCCCO)c1cc2c([nH]c3ccccc32)c(-c2ccc(F)cc2)n1`, the inhibition was -6.07% (inactive).

`O=C(Nc1ccccc1)Nc1nnc(COc2ccccc2F)s1`: the inhibition was 7.01% (inactive).

As to `CCCc1ccc(-c2c(C)sc(NC(=O)c3ccnn3C)c2C#N)cc1`, the inhibition is 29.1% (active).

Take `CCO/N=C(/C)c1c(O)cc(-c2ccccc2)n(-c2ccccc2)c1=O`: the inhibition is -7.62% (inactive).

For `C#Cc1ccc([C@@H]2C=C(C(=O)O)O[C@H](OCCCCO)C2)cc1`, the inhibition was -9.51% (inactive).

Consider `CSc1nsc(NC(=O)Nc2ccccc2)n1`, for which the inhibition is 28.2% (active).

Take `O=C(NCc1ccccc1)[C@@H]1CSC2c3ccccc3C(=O)N21` (stereo partly specified): the inhibition was -4.7% (inactive).

In the case of `CCCCC(=O)NNC(=S)NC(=O)C(c1ccccc1)c1ccccc1`, the inhibition is 61.1% (active).

Take `Fc1ccccc1CCNc1nnnn1-c1ccccc1`: the inhibition is -1.72% (inactive).

For the compound `CS(=O)(=O)c1ccccc1C(=O)Nc1ccc2sccc2c1`, the inhibition is -10.2% (inactive).

Take `O=C(Nc1ccc(Cl)cc1)c1csc([C@@H]2O[C@H](CO)[C@H](O)[C@H](O)[C@H]2O)n1`: the inhibition was -8.36% (inactive).

Regarding `COc1ccc(Cl)cc1NC(=O)CN(C)C(=O)c1cn(-c2ccccc2)nc1-c1cccs1`, the inhibition is -12.4% (inactive).

Consider `CN(N)c1nc(N2CCCC2)nc(N2CCCC2)n1`, for which the inhibition is 25.6% (active).

For `O=C(COc1ccccc1)N1CCN=C1SCc1cccc(F)c1`, the inhibition was -5.27% (inactive).

Regarding `CCOc1ccccc1NC(=S)NC(=O)CCc1ccccc1`, the inhibition was -6.79% (inactive).

For the compound `Cc1ccc(S(=O)(=O)N2C[C@]3(O)C[C@@H]4C(=O)N(c5ccccc5)C(=O)[C@@H]4C[C@]3(OC(=O)NC3CC3)C2)cc1`, the inhibition was -3.35% (inactive).

Regarding `COCCn1c(Cc2cccn2C)nnc1SCC(=O)Nc1nccs1`, the inhibition is -7.19% (inactive).

With `Cc1cc(NCc2ccco2)n2c(nc3ccccc32)c1C#N`, the inhibition is -0.52% (inactive).

Turning to `COc1ccc(C(C#N)Nc2ccccc2C)cc1` (stereo unspecified), the inhibition was -8.31% (inactive).

As to `Cn1c(SCC(=O)NC2CCCCC2)nnc1-c1cc2ccccc2o1`, the inhibition is -5.47% (inactive).

Turning to `CN1OC(COC(=O)c2ccc(Cl)cc2)CC1c1ccccc1` (stereo unspecified), the inhibition is 28.7% (active).

For the compound `O=C(Nc1ccncc1)c1cc2ccccc2o1`, the inhibition was 23.7% (active).

`O=C(COC(=O)c1ccc(F)cc1)NCC1COc2ccccc2O1` (stereo unspecified): the inhibition is -5.85% (inactive).

In the case of `Cc1cc(=O)n2nc(N3CCCC(C(=O)NCc4cccc(Cl)c4)C3)sc2n1` (stereo unspecified), the inhibition is -13.5% (inactive).

For the compound `CC(=O)c1ccccc1NC(=O)CC1(CC(=O)O)CCCCC1`, the inhibition is -2.82% (inactive).

Take `CCc1ccccc1NC(=O)c1ccc2c(c1)CCN2S(C)(=O)=O`: the inhibition is 4.89% (inactive).

Turning to `COc1cccc(N2CCN(C(=O)C3CCCN(S(=O)(=O)c4cnc[nH]4)C3)CC2)c1` (stereo unspecified), the inhibition is 2.59% (inactive).

For `O=C(CN(c1ccc2c(c1)OCCO2)S(=O)(=O)c1ccccc1)Nc1ccc2c(c1)OCO2`, the inhibition was 30.7% (active).

For the compound `CCC1=NN(C(=O)Cc2ccc([N+](=O)[O-])cc2)C(O)(c2ccc(Br)cc2)C1` (stereo unspecified), the inhibition is -13.2% (inactive).

Take `COc1cc(C(=S)NCc2ccccc2)cc(Br)c1O`: the inhibition was -5.75% (inactive).

Take `CCOC(=O)C1=CC[C@@H](c2ccccc2)N(S(=O)(=O)c2ccc(C)cc2)[C@H]1c1cccc(OC)c1`: the inhibition is 8.14% (inactive).

Turning to `Cc1cc(NC(=O)Cn2nc(C(F)(F)F)c3c2CCCC3)no1`, the inhibition is -9.16% (inactive).

Take `O=[N+]([O-])c1ccc2c(c1)C(O)n1nc(-c3ccccc3)nc1S2` (stereo unspecified): the inhibition is -21.9% (inactive).

As for `Cc1cccn2c(=O)c(/C=C(\C#N)S(=O)(=O)c3ccc(Cl)cc3)c(N3CCC(C(N)=O)CC3)nc12`, the inhibition is -14.1% (inactive).

For the compound `COc1ccc(C)cc1NC(=O)CN1c2cccc3cccc(c23)S1(=O)=O`, the inhibition was -7.85% (inactive).

For `COc1ccc(-c2cc(C(=O)N(C)CC(=O)Nc3ccccc3Cl)c3ccccc3n2)cc1OC`, the inhibition was 7.04% (inactive).

For the compound `CC(=O)c1cccc(NC(=S)N2CCN(S(C)(=O)=O)CC2)c1`, the inhibition is -7.23% (inactive).

In the case of `Cc1ccc(SCCN2C(=O)NC(C)(C)C2=O)cc1`, the inhibition is -11.7% (inactive).

`CN(C)S(=O)(=O)c1ccc(C(=O)NCCN=C2NS(=O)(=O)c3ccccc32)cc1`: the inhibition is -3.13% (inactive).

With `Cc1nn(Cc2ccc(F)cc2)c(C)c1NC(=O)c1noc2c1CCc1ccccc1-2`, the inhibition was 24.5% (active).

In the case of `Cc1cc(=O)oc2c(C)c(OCC(=O)NCCN3CCOCC3)ccc12`, the inhibition was -7.03% (inactive).

Regarding `O=C(NNC(=S)NCc1ccccc1)c1ccc(OC(F)F)cc1`, the inhibition was -9.25% (inactive).

As usually defined, the inhibition is the relative decrease from the control value, in per cent.
